According to ChEMBL document CHEMBL4888484, “Replenishing the malaria drug discovery pipeline: Screening and hit evaluation of the MMV Hit Generation Library 1 (HGL1) against asexual blood stage Plasmodium falciparum ,using a nano luciferase reporter read-out” (2022):
Among all 150,000 compounds or so, about 540 (0.36%) showed an effect of 50% or more. Many of the other results were omitted from the sample, so strong results are more common in it than they were.

System: Plasmodium falciparum
Experiment: Primary screen in NF54 nanoGlo assay, in single point, at 2uM, 72h; a lower Z score goes with more inhibition
Type: functional, Erythrocyte
Settings: timepoint 72 hour

| Compound | % Inhibition [%] | Z score |
| --- | --- | --- |
| NC(=NCc1ccc(Cl)cn1)N1CCN(c2nccs2)CC1 | -4 | 0.42 |
| CNC(=O)[C@@H]1CCCN1C(=O)CNC(=O)c1cccc2c1OCC2 | -5 | 0.71 |
| O=C(NCCOc1ccccc1)c1ccc(C(=O)NCCOc2ccccc2)s1 | 56 | -0.3 |
| CN(CC1(CO)CCCC1)C(=O)CN1CCCCC1 | -8 | 1.48 |
| C[C@@H](C(=O)Nc1ncc[nH]1)c1ccc2c(c1)[nH]c1ccc(Cl)cc12 | 69 | -1.75 |
| Cc1ccn2c(CN3CCN([C@H]4CCN(Cc5ccccc5)C4)CC3)c(C)nc2c1 | 57 | -7.67 |
| CC(C)c1nnc(C2CCN(C(=O)c3c[nH]c4ccccc34)CC2)o1 | 11 | -1.46 |
| Cn1nccc1/C=C1\CC2C3CCc4cc(O)ccc4C3CCC2(C)C1O (configuration not stated) | 54 | -6.08 |
| CCc1ccc(-c2cc3n(n2)C[C@@](C)(C(=O)NC2CCCCC2)N(c2cc(C)cc(C)c2)C3=O)cc1 | 71 | -11.34 |
| N[C@@H](c1ccc2c(c1)CCO2)c1cc(Cl)ccc1Cl | 0 | -0.02 |
| Cc1ccc(OCC(=O)Nc2noc(-c3ccc(F)cc3)n2)cc1 | -8 | 1.23 |
| COc1ccc(-c2nnc(-c3nc(NCc4ccc5c(c4)OCO5)c4ccccc4n3)o2)cc1 | -7 | 1.27 |
| CCOc1cc(CN2CC[S+]([O-])CC2)ccc1OC | 6 | -1.1 |
| COc1ncc(C(=O)NCCCn2ccnc2)cn1 | -14 | 1.29 |
| OCCN(CCO)c1ccc(C(c2ccccc2Cl)c2ccc(N(CCO)CCO)cc2Cl)c(Cl)c1 | -9 | 1.44 |
| O=C(NC1CC1C1CCCCC1)N1CCS(=O)(=O)CC1 (configuration not stated) | 77 | -9.17 |
| COCCN1C(=O)c2ccc(C(=O)NCc3ccncc3)cc2C1=O | -3 | 0.39 |
| CC1=C[C@@H](c2ccc(Cl)cc2)n2nc(NC(=O)c3ccccc3)nc2N1 | -6 | 1.14 |
| CC(C)c1nccn1CCC(=O)N1CC[C@H](N)C1 | 6 | -0.94 |
| COc1cccc(C(=O)N(Cc2ccc(C)cc2)c2cccc(CC(=O)N[C@@H](C)c3ccccc3)c2)c1 | -8 | 1.49 |
| CCOC(=O)N1CCC(NC(=O)c2coc(NC(=O)Cc3c(C)noc3C)n2)CC1 | 18 | -2.53 |

| Compound | % Inhibition [%] | Z score |
| --- | --- | --- |
| Cn1nc(C(=O)NC2CCN(Cc3ccccc3)CC2)c2ccccc2c1=O | 34 | -3.81 |
| Cc1ccc(S(=O)(=O)Nc2c(S(=O)(=O)c3ccccc3)c3nc4ccccc4nc3n2CCc2ccccc2)cc1 | 86 | -14.39 |
| O=C(Cc1n[nH]c(=O)c2ccccc12)N[C@H]1CCCc2c1[nH]c1c(Cl)cccc21 | 3 | -0.39 |
| CC(C)c1ccc(-c2nc(CN3CCCCC3)cc(CN3CCCCC3)c2O)cc1 | 96 | -15.06 |
| FC(F)(F)c1ccc(N2CCC(n3ccnn3)CC2)nn1 | 0 | -0.04 |
| Cn1n[n+](CC(=O)Nc2ccccc2Cl)c2ccccc21 | 41 | -0.29 |
| NCc1cccc(C(=O)N2CCc3cc4ccc3[C@@H]2c2cccc(c2)OCCCNC(=O)c2cc(ccc2O)O4)c1 | 86 | -13.81 |
| CCCCNC(=O)N1CC[C@H](c2ccn[nH]2)C1 | -16 | 1.68 |
| CCCCNC(=O)c1ccc(CN2C(=O)CCn3nccc32)cc1 | 18 | -2.08 |
| FC(F)(F)c1cccc(-c2cc(-c3csc(-c4ccccc4)n3)on2)c1 | 1 | -0.12 |
| Cc1ccc(Cl)cc1N1CCN(C(=O)N2CCC(C)CC2)CC1 | 0 | -0.01 |
| CCc1c(C(=O)N2CCC(c3ccnn3CCO)CC2)cnn1-c1cccc(Cl)c1 | -3 | 0.24 |
| CCC1CN(C(=O)NCc2cc(OC)no2)CC(C)O1 (configuration not stated) | -11 | 2.2 |
| COc1cccc2c(Nc3ccc(C(=O)O)cc3)cc(C)nc12 | -3 | 0.28 |
| O=C(N1CCCN(C2CCC2)CC1)C1(c2ccccc2)CCOCC1 | -14 | 2.36 |
| O=C1N[C@H]2CC[C@@H]1CN(C(=O)c1cccc(-c3ccc4nccc(O)c4c3)c1)C2 | -3 | 0.64 |
| CCOC(=O)c1c(CN2CCCC2)n(C)c2cc(-c3cccnc3)c(O)c(Cn3ccnc3)c12 | 58 | -10.36 |
| O=C(NCC1CCOCC1)c1ccc(-c2ccc(Cl)cn2)cc1 | 7 | -1.01 |
| Nc1ccnc2c(-c3ccncc3)cccc12 | -2 | 0.26 |
| S=c1cc(-c2ccccc2)n(Cc2ccco2)c2c1CCCC2 | 54 | -6.88 |
| COc1cc(NC(=O)N2Cc3cn[nH]c3CC(C)(C)C2)c(C)c(OC)c1 | 13 | -1.52 |

| Compound | % Inhibition [%] | Z score |
| --- | --- | --- |
| COc1cccc([C@H]2CC(O)=Nc3c2ncn3-c2cccnc2)c1OC(C)C | 28 | -3.13 |
| CC(C)ONC(=O)CCc1cccc(O)c1 | -11 | 1.21 |
| Cc1nc(-c2ccnc(NCc3cnc(N(C)C)nc3)c2)n[nH]1 | 5 | -0.63 |
| Cc1nc(-n2cnnc2)ccc1-c1cc(O)cc(CC[C@H]2CCCCN2)c1 | -7 | 0.8 |
| CCc1nc(O)c(C(=O)N2CCOc3cc(F)c(F)cc32)cc1C | -5 | 0.67 |
| O=C(COc1ccc(Cl)cc1)N1CC(=O)N2CCc3ccccc3[C@@H]2C1 | -8 | 1.08 |
| COc1ccc(N2C(=O)c3ccccc3[C@@H]2c2cn(C)c3ccccc23)cc1 | 7 | -0.85 |
| O=c1[nH]nc(Cn2ccnc2)n1Cc1ccc(Cl)cc1Cl | 0 | -0.08 |
| COc1nc(-c2cccc(C(=O)NCC3CCOCC3)c2)ncc1F | 70 | -12.03 |
| CC(C)(C)c1cc(CN2CCC3(CC2)[C@H](O)C[C@@H]3O)n[nH]1 | -1 | 0.15 |
| C[N+]1(C/C=C/C(O)(c2ccccc2)c2ccccc2)CCCCC1 | 12 | -1.05 |
| C[C@H]1CCN(Cc2ccncc2)CCN1Cc1ccccc1 | -16 | 3.16 |
| Cc1cc(CNC(=O)N[C@@H]2CCc3cc(F)ccc32)on1 | -7 | 0.96 |
| O=C(Nc1onc2c1CCC2)c1ccc2ccccc2c1 | 76 | -8.19 |
| CN(C)C1(CC2CC2)CCN(Cc2cccc(C#N)c2)CC1 | -3 | 0.54 |
| O=S(=O)(c1cccc(Cl)c1)N1CCc2nc(N3CCCCC3)nc(Oc3ccccc3)c2C1 | 53 | -13.31 |
| CCn1cnc2c(N3CCC[C@H](CC(C)(C)C(N)=O)C3)ncnc21 | 8 | -1.51 |
| O=S(=O)(CCO)c1ccc(NCc2ccc(Cl)s2)cc1 | -5 | 0.74 |
| Cn1c(-c2ccc(Cl)c(Cl)c2)c[n+](CC(=O)c2ccc(-c3ccccc3)cc2)c1N | 53 | -0.87 |
| CN1C(=O)C2(CCN(C(=O)CN3C(=O)OC(C)(C)C3=O)CC2)c2ccccc21 | -7 | 0.88 |
| Cc1c(C)n(C[C@@H](O)CNC2CCCC2)c2c(Cl)cccc12 | 48 | -6.21 |

| Compound | % Inhibition [%] | Z score |
| --- | --- | --- |
| C[C@@H](C(=O)Nc1nnc[nH]1)c1ccc2c(c1)[nH]c1ccc(Cl)cc12 | -7 | 0.71 |
| COc1ccccc1-n1c(=O)[nH]c2nc(NCc3cccnc3)ncc2c1=O | 1 | -0.13 |
| Cc1noc(C)c1S(=O)(=O)NC1(C(=O)Nc2ccsc2)CCCC1 | -8 | 1.08 |
| CCN(Cc1nc(C(N)=O)no1)Cc1c(F)cccc1Cl | -6 | 1.04 |
| CCN(CC)C[C@H](O)COc1ccc(Cl)cc1Cl | 9 | -1.14 |
| NC(=O)[C@@H]1CCCN1S(=O)(=O)c1ccc2c(c1)CCC(=O)N2 | -13 | 1.82 |
| C[C@@H](C(=O)Nc1nccs1)N1CCCC1 | -4 | 0.56 |
| COc1cc(C(c2c(C)n(C)n(-c3ccccc3)c2=O)c2c(C)n(C)n(-c3ccccc3)c2=O)c(Br)c(Br)c1OCc1ccccc1 | 35 | -0.45 |
| Cc1cc(CS(=O)(=O)[C@@H](C)C(=O)NCc2ccccc2)on1 | -12 | 2.41 |
| COCCCNC(=O)c1cc(Br)ccc1Br | -3 | 0.44 |
| Cc1cc(S(=O)(=O)N(CCN(C)C)C2CCN(C)CC2)c(C)o1 | -16 | 1.43 |
| Cn1cnnc1N1CCN(C(=O)NC[C@]2(C)C[C@H]2c2ccccc2)CC1 | -9 | 1.79 |
| C[C@H]1CCc2c(cnc3c(C(=O)NCc4ccccc4)cnn23)C1 | 33 | 0.71 |
| CC(C)N(CC(=O)Nc1nccs1)C(=O)COCc1ccccc1 | -7 | 0.71 |
| Cc1cc(OC[C@@H](O)CNC(C)C)cc(C)c1Cl | -7 | 1.4 |
| O=C(NC1CCC(N2C(=O)CCC2=O)CC1)C1CC1C1CCCCC1 (configuration not stated) | -7 | 0.72 |
| CC(C)(C)OC(=O)N1CCN(c2nnc(NC(=O)c3c(F)cccc3F)[nH]2)CC1 | -14 | 1.7 |
| N[C@H]1CC2(CCC2)Oc2ccc(Br)cc21 | -4 | 0.62 |
